# Measurements taken from ChEMBL document CHEMBL2218924, “A broad activity screen in support of a chemogenomic map for kinase signalling research and drug discovery” (Biochem J, 2013).
# Key:
# [1] = molecular target: Protein kinase C alpha type (Homo sapiens) (UniProt P17252); conditions: at 1 µM
# [2] = molecular target: Protein kinase C alpha type (Homo sapiens) (UniProt P17252); conditions: at 10 µM
# [3] = molecular target: Protein kinase C beta type (Homo sapiens) (UniProt P05771); conditions: at 1 µM
# [4] = molecular target: Protein kinase C beta type (Homo sapiens) (UniProt P05771); conditions: at 10 µM
# [5] = molecular target: Protein kinase C beta type (Homo sapiens) (UniProt P05771); conditions: at 1 µM; remark: listed apart in the source
# [6] = molecular target: Protein kinase C beta type (Homo sapiens) (UniProt P05771); conditions: at 10 µM; remark: listed apart in the source
# [7] = molecular target: Protein kinase C gamma type (Homo sapiens) (UniProt P05129); conditions: at 1 µM
# [8] = molecular target: Protein kinase C gamma type (Homo sapiens) (UniProt P05129); conditions: at 10 µM
# [9] = molecular target: Protein kinase C delta type (Homo sapiens) (UniProt Q05655); conditions: at 1 µM
# [10] = molecular target: Protein kinase C delta type (Homo sapiens) (UniProt Q05655); conditions: at 10 µM
# [11] = molecular target: T1, Protein kinase C epsilon type (Homo sapiens) (UniProt Q02156); conditions: at 1 µM
# T1 sequence (whole entry): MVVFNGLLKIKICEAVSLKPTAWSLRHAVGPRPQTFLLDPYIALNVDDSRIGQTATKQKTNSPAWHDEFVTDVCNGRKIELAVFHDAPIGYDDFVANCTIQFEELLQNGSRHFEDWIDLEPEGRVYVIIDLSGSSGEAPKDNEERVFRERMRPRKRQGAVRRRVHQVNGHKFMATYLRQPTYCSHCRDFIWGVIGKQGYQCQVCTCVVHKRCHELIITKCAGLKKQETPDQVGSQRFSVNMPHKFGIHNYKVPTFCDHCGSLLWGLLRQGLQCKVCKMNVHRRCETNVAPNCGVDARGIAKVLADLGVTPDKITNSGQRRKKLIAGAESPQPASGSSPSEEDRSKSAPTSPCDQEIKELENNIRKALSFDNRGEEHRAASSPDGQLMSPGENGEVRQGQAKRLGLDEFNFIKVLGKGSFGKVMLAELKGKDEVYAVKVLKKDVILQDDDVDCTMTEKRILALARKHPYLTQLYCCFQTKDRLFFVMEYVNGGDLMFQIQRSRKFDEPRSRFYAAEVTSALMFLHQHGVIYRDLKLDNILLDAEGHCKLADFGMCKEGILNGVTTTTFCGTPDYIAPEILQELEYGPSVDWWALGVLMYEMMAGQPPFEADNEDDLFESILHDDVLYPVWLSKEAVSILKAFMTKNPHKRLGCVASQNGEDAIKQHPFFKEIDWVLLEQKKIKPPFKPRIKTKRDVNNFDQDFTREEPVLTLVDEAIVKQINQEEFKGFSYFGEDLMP
# [12] = molecular target: T1, Protein kinase C epsilon type (Homo sapiens); conditions: at 10 µM
# Chain of Protein kinase C delta type (Homo sapiens) (Q05655 whole entry, looked up): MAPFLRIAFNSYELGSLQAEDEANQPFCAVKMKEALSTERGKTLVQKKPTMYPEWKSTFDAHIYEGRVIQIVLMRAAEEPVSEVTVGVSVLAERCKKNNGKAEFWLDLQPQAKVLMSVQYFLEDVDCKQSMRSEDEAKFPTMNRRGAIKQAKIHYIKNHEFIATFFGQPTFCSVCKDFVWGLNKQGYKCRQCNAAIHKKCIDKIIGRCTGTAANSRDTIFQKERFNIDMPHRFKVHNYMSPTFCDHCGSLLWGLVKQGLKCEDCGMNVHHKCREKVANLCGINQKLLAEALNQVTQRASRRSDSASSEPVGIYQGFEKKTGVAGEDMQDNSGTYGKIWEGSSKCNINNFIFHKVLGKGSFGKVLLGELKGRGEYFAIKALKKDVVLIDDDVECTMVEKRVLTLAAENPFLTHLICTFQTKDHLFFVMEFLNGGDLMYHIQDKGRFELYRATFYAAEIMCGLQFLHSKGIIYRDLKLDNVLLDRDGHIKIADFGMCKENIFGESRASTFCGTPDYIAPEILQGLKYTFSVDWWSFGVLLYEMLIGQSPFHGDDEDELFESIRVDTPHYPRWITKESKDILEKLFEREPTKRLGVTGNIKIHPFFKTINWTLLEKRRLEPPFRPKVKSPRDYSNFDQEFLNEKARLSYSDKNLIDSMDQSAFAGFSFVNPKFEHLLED
# Chain of Protein kinase C beta type (Homo sapiens) (P05771 2-671 limits assumed): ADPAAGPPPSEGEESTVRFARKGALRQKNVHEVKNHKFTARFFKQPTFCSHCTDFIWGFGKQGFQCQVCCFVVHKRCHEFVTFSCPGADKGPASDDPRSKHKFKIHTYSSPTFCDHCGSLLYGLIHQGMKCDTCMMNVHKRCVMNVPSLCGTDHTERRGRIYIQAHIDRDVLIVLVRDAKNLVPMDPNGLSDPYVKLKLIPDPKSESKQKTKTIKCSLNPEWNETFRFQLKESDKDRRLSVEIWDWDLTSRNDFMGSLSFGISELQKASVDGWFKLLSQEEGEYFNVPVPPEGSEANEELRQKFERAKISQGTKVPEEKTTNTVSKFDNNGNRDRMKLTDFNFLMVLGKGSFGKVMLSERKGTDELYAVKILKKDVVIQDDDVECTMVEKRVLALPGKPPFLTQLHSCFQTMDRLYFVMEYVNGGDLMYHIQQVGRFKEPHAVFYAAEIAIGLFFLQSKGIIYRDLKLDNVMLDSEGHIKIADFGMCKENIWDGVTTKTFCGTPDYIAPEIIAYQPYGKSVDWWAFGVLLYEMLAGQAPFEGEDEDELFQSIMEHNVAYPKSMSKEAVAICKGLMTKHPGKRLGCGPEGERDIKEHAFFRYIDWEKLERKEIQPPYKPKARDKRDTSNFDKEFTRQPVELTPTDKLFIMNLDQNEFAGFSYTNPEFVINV
Compound,residual activity [1] [%],residual activity [2] [%],residual activity [3] [%],residual activity [4] [%],residual activity [5] [%],residual activity [6] [%],residual activity [7] [%],residual activity [8] [%],residual activity [9] [%],residual activity [10] [%],residual activity [11] [%],residual activity [12] [%]
O=C1NC(=O)/C(=C/c2ccc3c(c2)OC(F)(F)O3)S1,106,102,134,126,98,102,103,101,107,103,106,99
CCOc1cc2ncnc(Nc3cccc(Br)c3)c2cc1OCC,107,97,87,97,100,103,108,112,106,104,84,100
N#C/C(=C(\N)Sc1ccc(N)cc1)c1ccccc1C(F)(F)F,107,96,114,104,114,99,98,104,99,104,100,106
Nc1nc(Nc2ccc(S(N)(=O)=O)cc2)nn1C(=S)Nc1c(F)cccc1F,51,18,84,38,88,78,71,66,10,9,30,8
c1ccc(-c2n[nH]c3c2oc2ccccc23)cc1,,,,,96,98,,,,,97,88
CCC(=O)Nc1ccc2ncnc(Nc3cccc(Br)c3)c2c1,100,91,117,99,108,104,109,100,101,113,79,110
COc1ccc(C(=O)Nc2sc3c(c2C(N)=O)CCCC3)cc1OC,106,100,109,94,111,101,117,104,101,104,89,96
Cc1ccc(S(=O)(=O)/C=C/C#N)cc1,88,93,98,102,104,,99,87,101,105,101,92
CCN(CC)C(=O)c1ccc(Nc2nc(OCC3CCCCC3)c3nc[nH]c3n2)cc1,95,58,,,,,46,13,78,26,80,69
COc1ccc(OC)c2c(=S)c3ccccc3[nH]c12,102,101,89,115,106,97,96,91,103,98,98,109
Cc1cc(Nc2nc(-c3ccccc3)nc3ccccc23)n[nH]1,,63,109,,106,,,51,,,,
COc1cc2ncc(-c3ccccc3)nc2cc1OC,,,131,124,97,96,,,,,,
N#CCCc1ccc2c(c1)-c1[nH]c3ccc([N+](=O)[O-])cc3c1CC(=O)N2,,,,,,,,,68,57,,
C[C@@H](N)[C@H]1CC[C@H](C(=O)Nc2ccncc2)CC1,94,84,101,87,81,34,97,96,48,12,71,31
COc1ccc(CNc2nc(N(CCO)CCO)nc3c2ncn3C(C)C)cc1,34,13,87,86,87,79,97,86,60,27,115,105
Oc1ccc(Nc2nc(-c3ccc(Cl)cc3)cs2)cc1,110,101,,112,121,101,102,105,105,110,115,112
O=C1c2ccccc2-[n+]2ccc3c([nH]c4ccccc43)c21,106,98,102,97,93,88,97,,101,104,93,94
O=C1Nc2ccccc2/C1=C1/Nc2ccccc2/C1=N\OCCC(O)CO (configuration not stated),96,65,108,,97,99,81,74,,,95,82
O=[N+]([O-])c1ccc(-c2nc(-c3ccc(F)cc3)c(-c3ccncc3)[nH]2)cc1,110,99,107,97,107,96,,114,104,103,106,99
CC[n+]1c(/C=C/N(C)c2ccccc2)n(-c2ccccc2)c2ccc(-c3nc4ccccc4s3)cc21,112,103,103,97,96,92,115,110,100,102,101,107

Compound,residual activity [1] [%],residual activity [2] [%],residual activity [3] [%],residual activity [4] [%],residual activity [5] [%],residual activity [6] [%],residual activity [7] [%],residual activity [8] [%],residual activity [9] [%],residual activity [10] [%],residual activity [11] [%],residual activity [12] [%]
O=C1Nc2ccc(Br)cc2/C1=C\c1cc2c([nH]1)CCCC2,104,105,,,,,109,111,100,107,,
Cc1nc(-c2ccccc2)c(-c2ccncc2)o1,113,101,109,95,106,101,108,,101,90,108,108
CN(C)CCCn1cc(C2=C(c3c[nH]c4ccccc34)C(=O)NC2=O)c2ccccc21,,,,,9,2,,,2,-1,,
Cc1cccc(-c2[nH]c(C(C)(C)C)nc2-c2ccc3c(c2)OCO3)n1,,,,,,,,,98,101,80,91
Nc1cccc(-c2cc3c(Oc4cccc(O)c4)ncnc3[nH]2)c1,,97,,,104,95,98,101,100,95,120,98
N#Cc1cnc2cnc(NCc3cccnc3)cc2c1Nc1ccc(F)c(Cl)c1,98,55,18,18,,,,,61,24,81,42
N#CC(C#N)=C(N)/C(C#N)=C/c1ccc(O)cc1,,,120,122,96,90,,79,,,95,89
COc1cc2ncnc(Nc3ccc(NC(=O)c4ccccc4)cc3)c2cc1OC,,107,,,100,94,,,107,102,93,
c1ccc(-c2n[nH]cc2-c2ccnc3ccccc23)nc1,,,,,101,94,,,94,92,74,89
Oc1ccc(-c2nc(-c3ccc(F)cc3)c(-c3ccncc3)[nH]2)cc1,112,92,124,85,110,81,106,103,98,90,122,99
CO[C@H]1[C@@H](OC)C[C@H](C)[C@@H](OC)C2=CC(=O)C=C(NC(=O)/C(C)=C/C=C/[C@H](OC)[C@@H](OC(N)=O)/C(C)=C/[C@@H]1C)C2=O,110,107,106,121,92,97,111,99,107,107,100,102
Cn1cc(/C=C2\C(=O)Nc3ccc(S(N)(=O)=O)cc32)c2ccccc21,108,104,111,109,103,108,,79,101,99,90,100
Cc1cncc2cccc(S(=O)(=O)N3CCCN(C(=O)CN)C[C@H]3C)c12,99,85,82,31,95,51,,,7,3,58,23
O=C1NC(=O)c2cc(Nc3ccc(F)cc3)c(Nc3ccc(F)cc3)cc21,104,101,107,86,93,103,111,98,97,105,67,73
Ic1cccc(CSc2nnc(-c3ccncc3)o2)c1,96,95,107,102,95,92,97,104,100,101,88,88
Cc1cc2ncc(-c3ccccc3)nc2cc1C,106,109,125,131,100,107,106,105,103,85,,100
O=C(Nc1cccc(Nc2nccc(Nc3cccc(C(F)(F)F)c3)n2)c1)C1CC1,95,66,110,107,99,102,98,90,100,106,95,80
O=C1NC(=O)c2c1c1c3ccccc3[nH]c1c1[nH]c3cc(Br)ccc3c21,102,103,108,95,104,95,99,100,97,102,94,102
O=C1Nc2cc(Br)ccc2/C1=C1/Nc2ccccc2/C1=N\O,98,104,100,101,102,95,101,107,112,118,107,91
